Measured values reported in PubChem BioAssay AID1347147 (National Center for Advancing Translational Sciences (NCATS), 2019).
Records with an inconclusive call do not appear. Where a call stands in place of a potency, no number is given. Activity calls are given as the source filed them. The call rests on the fitted dose curve; in most records, active means well fitted inhibition curve with a large enough effect; inconclusive means small, poorly fitted or top-dose-only effect; inactive means no such curve, though single readings can be large or run the other way.
Potency means the concentration at half of the fitted maximal effect.

These compounds were tested against N-terminal Xaa-Pro-Lys N-methyltransferase 1 (Homo sapiens) (UniProt Q9BV86) (assay: qHTS Assay for Inhibitors of N-terminal methyltransferase 1 (NTMT1): MTaseGlo Confirmatory Screen, Round 2). Details: NTMT1 enzyme, MTase-Glo SAH luminescence; series mostly up to 57.4 µM.
N-terminal Xaa-Pro-Lys N-methyltransferase 1 (Homo sapiens), sequence (Q9BV86 whole entry, looked up): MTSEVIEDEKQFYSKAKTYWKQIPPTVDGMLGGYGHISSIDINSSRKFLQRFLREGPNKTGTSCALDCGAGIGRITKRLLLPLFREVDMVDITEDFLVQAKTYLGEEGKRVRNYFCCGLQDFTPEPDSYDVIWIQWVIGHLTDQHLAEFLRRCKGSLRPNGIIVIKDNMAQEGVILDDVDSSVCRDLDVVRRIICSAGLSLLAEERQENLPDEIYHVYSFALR
Text: Assay Submitter (PI): Rong Huang Ph.D, Purdue University, West Lafayette, IN 47907
The N-terminal methytransferase 1 is the first methyltransferase that methylates protein alpha-N-amines and plays an important role in regulating cell mitosis, chromatin interactions and DNA repair. It is observed to be over-expressed in various cancer patient tissues like malignant melanoma and colorectal cancer tissues. Knockdown of NTMT1 in cancer cells causes cell mitotic defects and enhances sensitivity to DNA damaging chemotherapeutics. […] These critical cellular processes in which NTMT1 is implicated, coupled with emerging links to cellular dysfunction, strengthen the inference that NTMT1 is a compelling novel anticancer target. Progress have been made in understanding the molecular properties of NTMT1 and the biological consequences of protein alpha-N-terminal methylation, but there are no specific small molecule probes available for NTMT1 to fully characterize its MTase activity. To address this unmet need, a panel of assay is created and established to enable quantitative high-throughput screening (qHTS) for novel, potent, and selective small molecule NTMT1 inhibitors. Two orthogonal qHTS that use different reagents (ThioGlo vs. MTaseGlo) are developed for primary robotic screening against the NCATS chemical library of more than 400,000 small molecules. Identified inhibitors are reacquired, validated, and further characterized.
MTaseGlo Assay is a luminescence screen that measure the activity of methyltransferases based on the reaction product S-adenosyl homocysteine (SAH). The substrate SAM is converted to SAH upon enzyme activation. MTase-Glo reagent and detection solution convert SAH to ATP and measure the light from the luciferase reaction.
Early Translation Branch (ETB)
National Center for Advancing Translational Sciences (NCATS)
National Institute of Health (NIH)
NTMT1 enzyme, substrate SPKRIA, control peptide RCC1-6 is provided by the Huang laboratory.
In brief, 3 µL of enzyme mixture (final concentrations of 125 nM and 100 µM for NTMT1 and SAM, respectively) into all wells of a 1,536-well solid-bottom white plate (Greiner Bio One, Monroe, NC). 23 nL of DMSO or Ac-RCC1-10 (final concentration range 234 nM to 143 microM) was transferred via Wako Pin-tool (Wako Automation, Richmond, VA) and incubated (RT) for ~15 minutes. Next, 1 µL of substrate (final concentration 1 µM) or buffer was dispensed, and the reaction proceeded for 30 minutes (RT, protected from light) followed by a 1 microL addition of [5X] MTase-Glo Reagent(R). Samples were incubated (RT, protected from light) for 30 minutes to allow for SAH to be converted to ADP, followed by a 5 microL addition of [1X] MTase-Glo Detection Solution(R) to allow for ADP to be converted to ATP, which was then detected with a luciferase reaction. Samples were centrifuged for 15 seconds at 1,000 RPM's, followed by a RT incubation for 30 minutes. Plates were then read using Luminescence optics on a ViewLux detector. Data were normalized to no-enzyme (0% activity) and no-inhibitor (DMSO; 100%) controls, and the resulting percent inhibition data were fitted to a 4-parameter Hill equation using Graphpad Prism.
With `O=[N+]([O-])c1ccc2c(c1)S(=O)(=O)C=C2` the Potency was “inactive”.
In the case of `O=c1[nH]c(=S)[nH]c(-c2ccccc2)c1Cc1c(O)ccc2ccccc12`, the Potency is reported as “inactive”.
In the case of `CCN(CC)C(C)CN1c2ccccc2Sc2ccccc21` (stereo not given), the Potency is reported as “inactive”.
For `O=C1Cc2c([nH]c3ccc(Br)cc23)-c2ccccc2N1`, the Potency was “inactive”.
In the case of `CN(C)C(=O)/N=N/C(=O)N(C)C`, the Potency is reported as “inactive”.
In the case of `CC(C)COCC(CN(Cc1ccccc1)c1ccccc1)N1CCCC1` (stereo not given), the Potency is reported as “inactive”.
In the case of `O=c1cc(-c2ccccc2)oc2c(O)c(O)ccc12`, the Potency is reported as “inactive”.
`C[C@H](NC(=O)/C(C#N)=C/c1ccc(O)c(O)c1)c1ccccc1` was tested, and the Potency was “inactive”.
`CSc1nc(N)c2ncn([C@@H]3O[C@H](COP(=O)(O)OP(=O)(O)O)C(O)[C@H]3O)c2n1` (stereo not given in full) was tested, and the Potency was 20 µM (active).
With `Nc1ncnc2c1ncn2[C@@H]1O[C@H](COP(=O)(O)OP(=O)(O)OC[C@H]2OC(O)[C@H](O)[C@@H]2O)[C@@H](O)[C@H]1O` (stereo not given in full) the Potency was “inactive”.
For `Nc1nc(=S)c2ncn([C@H]3O[C@@H](CO)[C@@H](O)[C@@H]3O)c2[nH]1`, the Potency was “inactive”.
For `CC[n+]1c(/C=C/C=C2/N(C)c3ccccc3C2(C)C)sc2ccccc21`, the Potency was 14.1 µM (active).
`COc1cc2c(NC3CCN(CC4CCCCC4)CC3)nc(N3CCCCC3)nc2cc1OCCCN1CCCCC1` was tested, and the Potency was “inactive”.
With `Cc1[nH]c(=O)c(C#N)cc1-c1ccc2nccn2c1` the Potency was “inactive”.
`CCC(=O)c1ccc2c(c1)N(CCCN(C)C)c1ccccc1S2` was tested, and the Potency was “inactive”.
With `CC#C[C@]1(O)CC[C@H]2[C@@H]3CCC4=CC(=O)CCC4=C3[C@@H](c3ccc(N(C)C)cc3)C[C@@]21C` the Potency was “inactive”.
`Nc1ncnc2c1ncn2[C@H]1O[C@@H](CNS(=O)(=O)NC(=O)c2cccc(-c3noc(-c4ccccc4F)n3)c2)[C@H](O)[C@@H]1O` was tested, and the Potency was 2 µM (active).
With `Oc1ccc(Cn2cc[nH]c2=S)cc1` the Potency was “inactive”.
`Brc1c(Br)c(Br)c2[nH]cnc2c1Br` was tested, and the Potency was “inactive”.
`Nc1nc(F)nc2c1ncn2[C@@H]1O[C@H](CO)[C@@H](O)[C@@H]1O` was tested, and the Potency was “inactive”.
`N[C@@H](Cc1ccc(O)c(O)c1)C(=O)O` was tested, and the Potency was “inactive”.
For `N#CC(C#N)=C(N)/C(C#N)=C/c1ccc(O)cc1`, the Potency was “inactive”.
In the case of `Nc1nc2ccc(Cl)cc2c2nc(-c3ccco3)nn12`, the Potency is reported as “inactive”.
For `COc1cc2nc(N3CCCN(C)CC3)nc(NC3CCNCC3)c2cc1OC`, the Potency was “inactive”.
`OC[C@H]1O[C@@H](n2cnc3c(NCc4ccco4)ncnc32)[C@H](O)[C@@H]1O` was tested, and the Potency was “inactive”.
For `Cc1ccc(O)c(N=Nc2ccccc2)n1`, the Potency was 14.1 µM (active).
With `Cc1nnc(SCC2=C(C(=O)O)N3C(=O)[C@@H](NC(=O)Cn4cnnn4)[C@H]3SC2)s1` the Potency was “inactive”.
With `OCC1OC(n2cnc3c(=S)nc[nH]c32)C(O)C1O` (stereo not given) the Potency was “inactive”.
With `Nc1nc(Cl)nc2c1ncn2[C@@H]1O[C@H](CO)[C@@H](O)[C@H]1O` the Potency was “inactive”.
With `COc1ccccc1N1CCN(CCN2C(=O)CC3(CCCC3)CC2=O)CC1` the Potency was “inactive”.
`Cn1ncc(S(=O)(=O)Cc2ccccc2)c(Br)c1=O` was tested, and the Potency was “inactive”.
For `CCN1C(=O)C=CC1=O`, the Potency was “inactive”.
For `Brc1c(NC2=NCCN2)ccc2nccnc12`, the Potency was “inactive”.
With `N[C@@H](Cc1c[nH]c2ccc(O)cc12)C(=O)O` the Potency was “inactive”.
`Cc1cc(C)c(CNC(=O)c2cc(-c3ccc(CN4CCOCC4)cc3)cc3c2cnn3C2CCCC2)c(=O)[nH]1` was tested, and the Potency was “inactive”.
`CN(C)[C@@H]1C(=O)C(C(N)=O)=C(O)[C@@]2(O)C(=O)C3=C(O)c4c(O)ccc(Cl)c4[C@@H](O)[C@H]3C[C@@H]12` was tested, and the Potency was “inactive”.
With `O=C1Nc2ccc(I)cc2/C1=C/c1cc(Br)c(O)c(Br)c1` the Potency was 8.91 µM (active).
In the case of `Nc1ncnc2c1ncn2[C@@H]1O[C@H](CO)[C@@H](O)[C@H]1O`, the Potency is reported as “inactive”.
`NC(Cc1c[nH]c2ccc(O)cc12)C(=O)O` (stereo not given) was tested, and the Potency was “inactive”.
With `OCCN1CCN(CC/C=C2/c3ccccc3Sc3ccc(C(F)(F)F)cc32)CC1` the Potency was “inactive”.
